Assay outcomes (PubChem BioAssay)
Abeta yeast res: compounds reversing amyloid beta toxicity in yeast; yeast expressing A-beta42, growth rescue, OD600, 48 h; response scale: 0% DMSO, 100% iron-clioquinol control; AID 1347071; Potency, µM (titrated, usually from 46.1 µM), hits mostly activators; actives 0.063% (n = 410,000); further: nearly all actives have a fitted effect of over 55% in size
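Growth rescue measured by 600 nm absorbance after 48 h yeast culture at 30 C with compound. Values normalized between DMSO and an equimolar ferric chloride plus clioquinol control.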
aSyn yeast inh: inhibitors of alpha-synuclein toxicity in yeast. Yeast expressing alpha-synuclein, growth rescue, BacTiter-Glo, 24 h. Potency, µM (titrated, usually from 46.1 µM), inactives show top-dose growth rescue (activation), hits mostly activators. actives 0.14% (n = 370,000). AID 652106; further: % of control where 0% means no effect; nearly all actives have a fitted effect of over 65% in size
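Readout is rescue of growth in alpha-synuclein-expressing yeast, so inhibitors of toxicity appear as activators. Growth after 24 hr at 30 deg C in galactose medium is quantified by luminescence.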
Mito fusion yeast: mitochondrial division inhibition or fusion activation. S. cerevisiae fusion-defective mutant growth rescue, CellTiterGlo 48 h. Potency, µM (top dose mostly 46.1 µM), inactives show at the highest dose growth rescue (activation), usual class: activators. actives 0.23% (n = 320,000). AID 485298; further: % of control where 0% means no effect; nearly all actives have a fitted effect of over 45% in size
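Temperature-sensitive fusion-defective S. cerevisiae (e.g. fzo1-1, mgm1-5) were grown with compound in YPEG medium (3% ethanol, 3% glycerol) for 48 hours at 37C. Growth rescue was measured as viability by CellTiterGlo luminescence after 10 minutes at ambient.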
TDP-43 yeast inh: inhibitors of TDP-43 toxicity in yeast. TDP-43 expressing yeast growth rescue, BacTiter-Glo, 24 h. actives 1.8% (n = 410,000). Potency, µM (doses to about 46.1 µM), inactives show at the highest dose growth rescue (activation), actives largely listed as activators; further: % of control where 0% means no effect; nearly all actives have a fitted effect of over 50% in size
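Luminescence from BacTiter-Glo reports growth of TDP-43-expressing yeast after 24 hr at 30 deg C with compound. Cells were raffinose-pregrown to mid-log, then seeded in galactose medium at OD600=0.02.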
FUS yeast rescue: rescues growth of FUS-expressing yeast | S. cerevisiae FUS-expressing, growth rescue, OD600, 24 h | Potency, µM (highest dose often 76.6 µM), usual class: activators | actives 0.24% (n = 390,000);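 further: plate controls were DMSO vehicle for no effect and reference control for full effect; nearly all actives have a fitted effect of over 55% in size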
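Galactose (2%) drives FUS expression in yeast precultured in raffinose; seeding density OD 0.005. Test compounds incubated 24hr at 30C and 99% humidity before absorbance at 600 nm was measured.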
* hit, by the source's call; i = inactive; ? = inconclusive; . = no result given; [ ] = another dose, or the depositor's remark. A selection: hits, their analogues and other compounds. The true share with any hit is near 2.2%. The call rests on the fitted dose curve; in most records, active means well fitted curve in the direction sought with a large enough effect; inconclusive means small, poorly fitted or top-dose-only effect, or another doubt; inactive means no such curve, though single readings can be large; an effect the other way counts as inactive or inconclusive. Potency means the concentration at half of the fitted maximal effect.

SMILES	Abeta yeast res	aSyn yeast inh	Mito fusion yeast	TDP-43 yeast inh	FUS yeast rescue
CCO[C@@H]1OC(C(=O)Nc2ccccc2)=C[C@H](c2ccc(C(F)(F)F)cc2)[C@H]1CCCO	?	0%	7%	13µM*	?
Cc1ccc(NC(=O)Nc2cn(CC(C)C)c(=O)c3ccccc23)cc1N(C)C	i	8%	.	15%	i
CC(=O)N1CCc2cc(CNS(=O)(=O)c3ccccc3C(F)(F)F)ccc21	i	.	.	11%	i
O=C(Nc1cccc(S(=O)(=O)N2CCCCCC2)c1)C1CCN(C(=O)c2ccc(F)cc2)CC1	i	-4%	-4%	11%	?
COc1ccc([N+](=O)[O-])c(C=CC(=O)c2ccccn2)c1	i	20µM*	.	2.8µM*	i
O=[N+]([O-])c1cc(/C=N/Nc2nc(N3CCCCC3)nc(N3CCCCC3)n2)ccc1O	i	-13%	2%	22µM*	i
CC1CCCCN1C(=S)NC(=O)c1cc(Br)ccc1Cl (configuration not stated)	i	13%	14%	25µM*	i
CC1(C(=O)NS(=O)(=O)c2ccc(C#N)cc2)CCN1C(=O)C1(c2ccc(Cl)cc2)CCC1 (configuration not stated)	i	-4%	.	24%	i
O=[N+]([O-])c1ccc(CNc2ccc(Cl)cc2)s1	?	-9%	-4%	?	i
O=C(Cc1cnn(-c2ccccc2)c1)c1ccc(O)c(O)c1O	?	?	3%	35µM*	.
CCOc1ccc(NC(=O)CN(C)C(=O)CCCn2c(=O)oc3ccccc32)cc1OCC	i	-5%	-4%	2%	i
CCOC(=O)N1CCN(c2nc(C)c3c(n2)CC(C)CC3=O)CC1 (configuration not stated)	i	1%	-4%	20µM*	i
COc1ccc(C(C)(O)c2nc(-c3ccccc3)cs2)cc1 (configuration not stated)	?	?	.	8.9µM*	i
CCOC(=O)C1C(=O)C=C(c2ccc([N+](=O)[O-])cc2)CC1c1ccccc1 (configuration not stated)	i	9%	?	20µM*	i
COc1c(Cl)cc(C(=O)O)cc1Cl	i	-9%	.	35µM*	i
CC(Oc1ccccc1)C(=O)Nc1ccc(C(=O)OCc2cc(=O)n3nc(C4CC4)sc3n2)cc1 (configuration not stated)	i	.	.	0%	?
NC(=O)[C@@H]1CC2(CC(c3cccc(NC(=O)COc4ccc(Cl)cc4)c3)=NO2)CN1C(=O)c1ccccc1 (some centres not stated)	i	10%	21%	5%	i
COc1cc2c(NC3CCN(C)CC3)nc(N3CCCN(C)CC3)nc2cc1OCC1CCCCN1 (configuration not stated)	.	9%	.	.	.
CCCCN(C=O)c1c(CC)nc2c(OCC(=O)N3CCOCC3)cccn12	i	-5%	.	-10%	i
O=c1c2c3c(sc2nc2n1CCC2)CCCC3	i	1%	16%	20%	i
CCN(C(=O)c1cn(CC)c(=O)c2cc(OC)c(OC)cc12)c1ccc(C)c(C)c1	i	.	.	10%	i
OCCCNc1c2c(nc3cc(-c4ccc(Cl)cc4)nn13)CCC2	i	-14%	14µM*	16%	i
CC(=O)Oc1cc2c(c3ccccc13)CCC2=O	i	25%	.	?	i
COCOCCn1cc(CN2CCS(=O)(=O)N(Cc3ccc(-c4ccc(Cl)cc4)cc3)C(C(C)C)C2=O)nn1 (configuration not stated)	i	4%	.	18%	i
CSCCC(NS(=O)(=O)c1ccccc1F)C(=O)N1CCCCCCC1 (configuration not stated)	i	3%	0%	14%	i
SMILES	Abeta yeast res	aSyn yeast inh	Mito fusion yeast	TDP-43 yeast inh	FUS yeast rescue
Cc1cccc(CC(=O)NCCN2CCCCC2)c1	i	-5%	-2%	-7%	i
CCSc1ncc(Cl)c(C(=O)N2CCN(c3ccccc3OC)CC2)n1	i	.	.	35µM*	i
N#CC(C#N)=C1C(=O)N(CCN2CCCCC2)c2ccccc21	i	13%	3%	-22%	22µM*
CCCOc1ccc(C(=O)NNC(=S)NC(=O)c2ccco2)cc1	i	-28%	-26%	6.3µM*	i
CCN1C(=O)[C@@H]2[C@@H](c3ccc(SC4CCCCC4)c(OC)c3)N3CCCC[C@@]3(C(=O)OC)[C@@H]2C1=O	i	-1%	.	-22%	5µM*
Nc1ccc2c(c1)C(=O)C(=O)c1ccccc1-2	i	-81%	-14%	-92%	i
CC(C)C(=O)Nc1ncc(Cc2cccc(Cl)c2)s1	?	1%	-10%	18µM*	i
CC(C)(C)OC(=O)N1CCC(c2c(C(=O)N3CCN(c4ccccc4)CC3)cnn2-c2ccccc2)CC1	i	.	.	9%	i
Cc1cc(-c2csc(N)n2)c(C)n1Cc1ccco1	i	-7%	7%	-11%	28µM*
OC(c1ccccc1)c1nc(-c2cccc(F)c2)cs1 (configuration not stated)	i	25%	.	?	i
O=C(Cc1ccccc1[N+](=O)[O-])OCC(=O)c1ccccc1Br	i	2%	.	13µM*	i
CC(=O)c1c(C)oc2c(Cl)cc(NS(=O)(=O)c3cc(C)c(C)cc3C)cc12	i	.	.	13%	i
Cc1ccc(S(=O)(=O)N(C)CCCN(C)c2nc(-c3cccs3)nc3ccccc23)cc1	.	-27%	.	.	.
COc1cc(C(O)c2nc(/C=C/c3ccc(C(F)(F)F)cc3)cs2)ccc1F (configuration not stated)	i	-53%	.	-73%	i
COc1ccc(NC(=O)CS(=O)(=O)c2ccccc2Cl)cc1	i	-2%	-10%	2%	i
Cc1nn(-c2ccccc2)c2c1C1(C(=O)Nc3ccccc31)N1C(=N2)Sc2ccccc21 (configuration not stated)	i	7%	18µM*	20%	i
Cc1ccc(CNC(=O)Cn2ccn(-c3ccc(F)c(F)c3)c(=O)c2=O)cc1	i	.	.	2%	i
Cc1oc2c(c1C(=O)c1ccccc1)C(=O)C(=O)c1ccccc1-2	i	21%	-11%	16µM*	i
CC(C)Cn1c(N)c(C(=O)COC(=O)C2Cc3ccccc3CN2S(C)(=O)=O)c(=O)n(C)c1=O (configuration not stated)	i	1%	-2%	7%	.
Fc1cccc(Cl)c1C1SCc2nc3ccccc3n21 (configuration not stated)	i	6%	.	13µM*	i
Cc1cccc(N=C2NN=C(c3ccc4c(c3)OCCO4)CS2)c1	i	3%	-4%	-5%	?
COc1ccc(OC)c(-c2csc(NC(=O)Cn3[nH]c(=O)c4ccccc4c3=O)n2)c1	i	-3%	9%	-20%	40µM*
Cc1ccc(N2C(=O)C3C4C=CC(CNC(=S)Nc5ccc(Cl)cc5)(O4)C3C2=O)cc1 (configuration not stated)	i	-35%	5%	14µM*	.
O=C(NCCS(=O)(=O)N1CCN(c2ccc(F)cc2)CC1)c1cccc(C(F)(F)F)c1	?	.	.	10µM*	i
